The campaign covered roughly 300,000 compounds. About 1,700 (0.57%) were called active. Inconclusive results (about 2%) are left out. For the sample, actives were picked, then their nearest neighbours and some compounds at random. Values without a mark were called inactive.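 Rule for the calls: active = growth inhibition above about 58% in most replicates (limit read from the data, passing the limit was not always enough); inconclusive = exactly half the replicates above a set limit; inactive = most replicates below a set limit.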

The nature of this assay: Candida growth reduction under fluconazole – CaCi-2 strain, Alamar Blue fluorescence, primary screen (AID 1979).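 Note: all wells also contain fluconazole at 8 µg/ml as a sub-toxic cotreatment; 0% = median of DMSO wells and 100% = median of geldanamycin control wells.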 The conditions noted are these: C. albicans CaCi-2 (fluconazole-resistant clinical isolate) + fluconazole, 48 h, hits give high values, concentration not given here.
Regarding `Cc1ccc(NC(=O)CN(C)C(=O)Cn2nnc(-c3ccccc3)n2)cc1`, the growth inhibition was -6.13%.
The same measure for `O=C(CC(c1ccccc1)c1cc(Cl)ccc1O)NCCN1CCOCC1` (stereo unspecified): -8.66%; for `O=C(O)c1ccc(S(=O)(=O)N2CCC(Cc3ccccc3)CC2)cc1`: -2.12%.
The same measure for `COc1cccc(/C=N/NC(=O)c2[nH]nc3c2CCc2ccccc2-3)c1O`: 89.9% (active); for `Cc1ccc(CSCC(=O)N(C)CC(=O)Nc2cccc(F)c2)cc1`: -6.82%.
Then `COc1ccc(-c2cc(=O)oc3cc(OC(C)C(=O)NCC4CCC(C(=O)O)CC4)ccc23)cc1` (stereo unspecified), with -4.33%; and `O=c1c(-c2cccc(Cl)c2)c[nH]n1-c1ccccc1`, with 0.955%; and `CN(C(=O)COC(=O)CNC(=O)C12CC3CC(CC(C3)C1)C2)c1ccccc1`, with -17.2%.
As for `CN(C)CCNC(=O)c1[nH]nc2c1CCc1ccccc1-2`, the growth inhibition is -8.27%.
As for `O=C(N/N=C/c1ccc(O)cc1)/C(=C/c1ccc([N+](=O)[O-])cc1)NC(=O)c1ccccc1`, the growth inhibition was 1.1%.
The same measure for `Cc1c(C(=O)NC(C)C2CC3CCC2C3)cccc1[N+](=O)[O-]` (stereo unspecified): -2.33%; for `Cc1ccc(C)c(NC(=O)COC(=O)Cn2c(C)csc2=O)c1`: -4.71%; for `Nc1ccc(SCCN2C(=O)c3ccccc3C2=O)cc1`: 103% (active).
The same measure for `Cc1ccc(-c2nnn(CC(=O)N(CCO)C(C(=O)NC(C)(C)C)c3ccncc3)n2)cc1` (stereo unspecified): -7.13%; for `O=C1c2ccccc2C(=O)c2c1cccc2N1CCN(C/C=C/c2ccccc2)CC1`: 8.05%.
In the case of `Cc1cc(C(=O)NNC(=S)Nc2ccccc2C)cs1`, the growth inhibition was 1.21%.
On to `CCc1nnc(SCc2cccc(F)c2)nc1CC`, for which the growth inhibition was -15.9%.
For `COc1ccc(C(=O)NC(=S)NNC(=O)c2c(-c3ccccc3)noc2C)cc1`, the growth inhibition is 32.7%.
Then `Cc1sc2ncnc(N3CCC(C(=O)NNC(=O)c4ccc(F)cc4)CC3)c2c1C`, with 11%; and `COc1cccc(CC(=O)Nc2nc(-c3ccc(OC)c(OC)c3)cs2)c1`, with -0.204%.
Take `O=C1N[C@@H](Cc2ccccc2)C(=O)N2[C@H]1C[C@]1(Br)c3ccccc3N(S(=O)(=O)c3ccccc3)[C@H]21`: the growth inhibition is 4.33%.
The same measure for `Cc1ccc(CC(=O)N(C)CC(=O)N(CC(C)C)c2c(N)n(CC(C)C)c(=O)[nH]c2=O)cc1C`: 1.58%; for `COc1cc(OC)cc(-c2nnc(SCC(=O)Nc3ccc(C(=O)O)cc3)s2)c1`: -1.63%; for `C=CCn1c(COc2ccc(F)cc2)nnc1SCC(=O)Nc1cccc(S(N)(=O)=O)c1`: 94.6% (active).
Then `COc1ccc(C(=O)C2CCCN(Cc3ccc4nonc4c3)C2)c(C)c1` (stereo unspecified), with 3.47%.
The same measure for `Nc1c(C(=O)Nc2ccc3c(c2)OCCO3)nnn1Cc1ccccc1`: 9.7%; for `O=C(NNC(=O)c1ccc(Cl)cc1Cl)c1cccs1`: -3.73%.
For `O=c1c2ccccc2ncn1CCCCOc1ccccc1F`, the growth inhibition is 0.805%.
Then `CC1CN(C(=O)COC(=O)c2cccc(NS(=O)(=O)c3ccccc3)c2)CC(C)O1` (stereo unspecified), with 5.4%; and `O=C(OCCOCn1cc(Br)c(=O)[nH]c1=O)c1ccccc1`, with -9.14%; and `CC(=O)c1nn(-c2ccc(C)cc2)cc1C(=O)c1cccc(Br)c1`, with -5.17%.
Consider `COc1ccc(OC)c(Nc2nc(-c3ccc(O)c(O)c3)cs2)c1`, for which the growth inhibition is 97.8% (active).
For the compound `CCOc1ccc(CCNC(=O)COC(=O)c2c(OC)cccc2OC)cc1OCC`, the growth inhibition was 8.5%.
The same measure for `CC1CCCCN1S(=O)(=O)c1ccc(C(=O)Nc2nnc(-c3cccs3)o2)cc1` (stereo unspecified): 95.4% (active); for `O=S(=O)(NCCS(=O)(=O)N1CCN(c2ccccc2)CC1)c1ccc(F)cc1`: 0.355%; for `Cc1ccc(N2CC(C(=O)Nc3cc(Cl)ccc3-n3cncn3)CC2=O)cc1` (stereo unspecified): -4.63%.
`Cc1ccc(N(C(=O)CNC(=O)c2ccco2)C(C(=O)NC2CCCC2)c2ccncc2)cc1` (stereo unspecified): the growth inhibition was -17%.
The same measure for `COc1ccc(-c2nnc(SCC(=O)Nc3cccnc3Cl)n2C)cc1`: 6.53%; for `CC(=O)Nc1ccc(NC(=O)COc2ncnc3ccccc23)cc1`: -12.4%.
The same measure for `Nc1cc(N)nc(SCc2ccc(Cl)cc2)n1`: 12.7%; for `Cc1oc2c(F)c(F)c(F)c(F)c2c1S(=O)(=O)Nc1cccc(C(F)(F)F)c1`: 84.7% (active).
Turning to `CCc1ccc2nc3sc(C(=O)Nc4nnc(CC)s4)c(N)c3cc2c1`, the growth inhibition was 44%.
As for `CCN1CCN(C(c2cccnc2)c2cc(Cl)c3cccnc3c2O)CC1` (stereo unspecified), the growth inhibition was 101% (active).
Then `COCCNC(=O)C1CCN(S(=O)(=O)c2ccc3c(c2)OCCO3)CC1`, with 0.395%.
As to `Cc1c(C(=O)Nc2ccccn2)oc2ccc(Br)cc12`, the growth inhibition is 27.1%.
The same measure for `Cc1cccc(NC(=O)COC(=O)CCc2ccccc2)c1C`: 0.193%; for `O=C(N/N=C/c1cc([N+](=O)[O-])ccc1O)/C(=C\c1cccs1)NC(=O)c1ccccc1`: 116% (active); for `Cc1onc(NC(=O)c2ccc([N+](=O)[O-])o2)c1Br`: -0.786%.
Then `Cc1cccc(NS(=O)(=O)c2ccc(C(=O)NCC(C)(C)N3CCOCC3)cc2)c1C`, with -3.65%; and `COc1cc(/C=C(\C#N)c2nc3ccccc3[nH]2)ccc1O`, with 76.5% (active); and `Cc1ccc(S(=O)(=O)N2CCC(C(=O)OCC(=O)N(C)c3ccccc3)CC2)cc1C`, with 5.01%.
Then `O=C(CCc1ccccc1)NNC(=O)c1ccc(Br)cc1`, with 5.83%; and `O=C(Nc1cc(Cl)ccc1N1CCOCC1)c1ccc(N2CCCC2=O)cc1`, with 4%.
As for `Oc1c(CN2CCN(c3ccc(F)cc3)CC2)cc(Cl)c2cccnc12`, the growth inhibition was 112% (active).
Turning to `O=C(Nc1cccc(-c2nc3ccccc3[nH]2)c1)c1ccc(C(=O)Nc2cccc(-c3nc4ccccc4[nH]3)c2)cc1`, the growth inhibition was -12.9%.
As to `O=S(=O)(/N=C(/Nc1ccccc1)c1ccccc1)c1cccs1`, the growth inhibition is -39.8%.
Regarding `Cc1ccccc1-n1c(SCC(=O)NCc2cccs2)nnc1-c1ccncc1`, the growth inhibition is 8.03%.
The same measure for `CC(=O)N(CC(O)CO)c1c(I)c(C(=O)NCC(O)CO)c(I)c(C(=O)NCC(O)CO)c1I` (stereo unspecified): -2.27%; for `CC1CCCCN1S(=O)(=O)CCNC(=O)c1ccccc1` (stereo unspecified): 0.685%.
Turning to `CC1COc2ccccc2N1S(=O)(=O)c1ccccc1` (stereo unspecified), the growth inhibition is 99.8% (active).
As to `CC(C)Oc1ccc(CCC(=O)NNC(=S)NCc2ccccc2)cc1`, the growth inhibition was 1.53%.
For the compound `COc1ccc(-n2nnnc2-c2nc3ccccc3s2)cc1`, the growth inhibition is -12.1%.
On to `Nc1cc(N)nc(SCc2cccc(F)c2)n1`, for which the growth inhibition is 93.5% (active).
The same measure for `NC1=NC(c2ccc([N+](=O)[O-])cc2)N(c2ccc(F)cc2)C(N)=N1` (stereo unspecified): -2.27%; for `COc1cc(/C=C/C(=O)O)cc(S(=O)(=O)Nc2ccccc2C(=O)NCCc2ccccc2)c1OC`: -0.0595%; for `O=C(Nc1ccc(OC(F)(F)F)cc1)c1ccc2c(c1)no[n+]2[O-]`: -3.65%.
As for `COc1cccc(C(=O)NNC(=O)c2ccccc2Br)c1`, the growth inhibition is 110% (active).
Then `S=c1[nH]nc(-c2cccs2)n1/N=C/c1cn(-c2ccccc2)nc1-c1ccc(Cl)cc1`, with -0.57%.
Then `C#CCOCCOCCOCCNc1nc(N2CCN(C(=O)C([C@@H](C)CC)n3cc(C(N)COC(=O)C(F)(F)F)nn3)CC2)nc(N2CCN(C(=O)[C@H](CCCCN)n3cc(C(N)CC(C)C)nn3)CC2)n1` (stereo partly specified), with 4.02%; and `NC(=O)C1CCN(C(=O)COc2ccc3c4c(c(=O)oc3c2)CCC4)CC1`, with -1.66%.
Then `CCc1nnc(NC(=O)CCC(=O)O)s1`, with -5.2%.

For the origin of these results see PubChem BioAssay AID1979 (Broad Institute, 2009).
